Here are results for 7 compounds from PubChem BioAssay (Tox21).

Assay [1] is described as follows: qHTS assay to identify small molecule agonists of the peroxisome proliferator-activated receptor delta (PPARd) signaling pathway - cell viability counter screen (AID 743211). Further: nearly all actives have a fitted effect of over 55% in size. Further: potency means the concentration at half of the fitted maximal effect. The essentials:
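Viability of GeneBLAzer PPARd UAS-bla HEK293H cells was assessed after 17 h compound incubation at 37C, using CellTiter-Glo reagent added after the reporter read and luminescence recorded 30 min later.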

A short description of assay [2]: qHTS assay to identify small molecule antagonists of the peroxisome proliferator-activated receptor delta (PPARd) signaling pathway - cell viability counter screen (AID 743213). Further: nearly all actives have a fitted effect of over 50% in size. Further: potency means the concentration at half of the fitted maximal effect. The essentials: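 Luminescence from CellTiter-Glo, added after the bla read and incubated 30 min at room temperature, gives viability of HEK293H PPARd-bla cells exposed to compounds for 17 h at 37 C with 300 nM L165041.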

Assay [3] addresses Bile acid receptor (Homo sapiens) (UniProt Q96RI1). The assay is described as follows: qHTS assay to identify small molecule antagonists of the farnesoid-X-receptor (FXR) signaling pathway (AID 743217; active means well fitted inhibition curve with a large enough effect in the signal ratio in the repeat runs, not every such curve was filed as active; the % refers to the signal ratio). The essentials:
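Test compounds are pin-transferred onto FXR-bla HEK 293T cells, then chenodeoxycholic acid is added at 50 uM final. After 16 h at 37 °C, LiveBLAzer B/G substrate is applied for 2 h at room temperature and fluorescence read.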

A short description of assay [4]: qHTS assay to identify small molecule agonists of the farnesoid-X-receptor (FXR) signaling pathway - cell viability counter screen (AID 743218). Further: nearly all actives have a fitted effect of over 45% in size. Summed up:
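Quantitative HTS counter screen measuring ATP-based viability via CellTiter-Glo luminescence in HEK 293T cells carrying a UAS-driven beta-lactamase reporter, after 16 h compound exposure at 37 C.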

Assay [5] deals with Bile acid receptor (Homo sapiens) (UniProt Q96RI1). Nature of the assay: qHTS assay to identify small molecule agonists of the farnesoid-X-receptor (FXR) signaling pathway (AID 743220; active means well fitted activation curve with a large enough effect in the signal ratio in the repeat runs, not every such curve was filed as active; the % refers to the signal ratio). Summed up: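 FXR-UAS-bla HEK 293T cells carrying a UAS-driven beta-lactamase reporter were plated for 5 h at 37C/5% CO2, then exposed to DMSO-dissolved Tox21 10K compounds for 16 h at 37C. A LiveBLAzer B/G FRET substrate was loaded for 2 h at room temperature before fluorescence reading.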
Chain of Bile acid receptor (Homo sapiens) (Q96RI1 whole entry, looked up): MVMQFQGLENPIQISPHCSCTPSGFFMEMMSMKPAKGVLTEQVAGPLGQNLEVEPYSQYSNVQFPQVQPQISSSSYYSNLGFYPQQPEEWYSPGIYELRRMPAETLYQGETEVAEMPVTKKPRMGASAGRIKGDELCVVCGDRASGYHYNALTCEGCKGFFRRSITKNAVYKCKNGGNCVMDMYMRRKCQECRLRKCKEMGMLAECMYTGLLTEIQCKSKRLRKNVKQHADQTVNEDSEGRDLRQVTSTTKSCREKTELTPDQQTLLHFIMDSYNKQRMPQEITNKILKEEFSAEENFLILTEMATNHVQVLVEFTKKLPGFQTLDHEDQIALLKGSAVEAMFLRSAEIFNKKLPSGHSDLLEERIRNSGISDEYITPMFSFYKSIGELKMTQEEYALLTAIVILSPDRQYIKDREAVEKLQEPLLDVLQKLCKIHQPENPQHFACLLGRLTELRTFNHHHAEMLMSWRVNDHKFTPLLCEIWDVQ

Assay [6] is described as follows: qHTS assay to identify small molecule antagonists of the farnesoid-X-receptor (FXR) signaling pathway - cell viability counter screen (AID 743221; active means well fitted cell-killing curve with a large enough effect in the repeat runs, not every such curve was filed as active; further: nearly all actives have a fitted effect of over 50% in size; further: potency means the concentration at half of the fitted maximal effect). The essentials: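 Quantitative HTS of the Tox21 10K library run in parallel with the beta-lactamase reporter read. HEK 293T cells carrying a UAS-driven bla reporter got compound and 50 uM CDCA (final) for 16 h; ATP-based luminescence followed.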

Assay [7] is described as follows: qHTS assay to identify small molecule agonists of the vitamin D receptor (VDR) signaling pathway - cell viability counter screen (AID 743224). Further: nearly all actives have a fitted effect of over 50% in size. Further: potency means the concentration at half of the fitted maximal effect. Summed up:
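CellTiter-Glo viability readout on VDR-bla cells, measured after 16 h of compound treatment at 37C in the same wells.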

Assay [8] in a line: qHTS assay to identify small molecule antagonists of the vitamin D receptor (VDR) signaling pathway - cell viability counter screen (AID 743225). Further: nearly all actives have a fitted effect of over 50% in size. Further: potency means the concentration at half of the fitted maximal effect. The essentials:
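Cells (VDR-UAS-bla HEK 293T) are plated, rested 4 h at 37C, dosed with compound and 3 nM final 1-alpha,25-dihydroxy vitamin D3, and incubated 16 h. Viability is taken from CellTiter-Glo luminescence in the reporter wells.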

Assay [9] in a line: qHTS assay to identify small molecule agonists of the endoplasmic reticulum stress response signaling pathway (AID 1159516; active means well fitted activation curve with a large enough effect in the signal ratio in the repeat runs, not every such curve was filed as active; the % refers to the signal ratio). Summed up:
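Fluorescence at 460 and 530 nm (405 nm excitation) reports beta-lactamase from an ER stress response element in HeLa cells treated 5 hr at 37 C.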

Assay [10] can be described thus: qHTS assay to identify small molecule agonists of the endoplasmic reticulum stress response signaling pathway - cell viability counter screen (AID 1159517; calls by dose curve; further: nearly all actives have a fitted effect of over 50% in size; further: potency means the concentration at half of the fitted maximal effect). The essentials: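 ESRE-bla HeLa cells (1,500/well) were plated overnight at 37 C and exposed to compounds for 5 hr. After the 2 hr beta-lactamase substrate read, CellTiter-Glo went into the same wells, and luminescence was read after 30 min at room temperature.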

A short description of assay [11]: qHTS assay to identify small molecule antagonists of the retinoid-related orphan receptor gamma (ROR-gamma) signaling pathway - cell viability counter screen (AID 1159520). Further: nearly all actives have a fitted effect of over 50% in size. Further: potency means the concentration at half of the fitted maximal effect. Summed up: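 Cytotoxicity was read from cellular ATP (CellTiter-Glo luminescence) after 16 hr at 37 C with 1 uM doxycycline induction. The inducer was added 2 hr after compound transfer to Tet-on ROR gamma CHO cells.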

Assay [12] concerns the target Nuclear receptor ROR-gamma (Homo sapiens) (UniProt P51449). The assay is described as follows: qHTS assay to identify small molecule antagonists of the retinoid-related orphan receptor gamma (ROR-gamma) signaling pathway (AID 1159521; further: nearly all actives have a fitted effect of over 50% in size; further: potency means the concentration at half of the fitted maximal effect). The essentials:
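RORγ antagonism is scored from reduced reporter luminescence in Tet-on CHO cells. Induction used 1 uM final doxycycline hyclate for 16 h at 37 C, following a 2 h compound exposure.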

Assay [13] is described as follows: qHTS assay to identify small molecule agonists of the AP-1 signaling pathway - cell viability counter screen (AID 1159525; calls by dose curve; further: nearly all actives have a fitted effect of over 55% in size; further: potency means the concentration at half of the fitted maximal effect). Summed up: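 Intracellular ATP by Cell Titer Glo luminescence (30 min, RT) in the same ME-180 AP-1-bla wells after the 5 h compound exposure at 37 °C. Normalised to tetra n-octyl ammonium bromide and DMSO controls.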
Assay [14] is described as follows: qHTS assay to identify small molecule agonists of the AP-1 signaling pathway (AID 1159526; calls by dose curve).
The target in assay [15] is Retinoic acid receptor RXR-alpha (Homo sapiens) (UniProt P19793). Nature of the assay: qHTS assay to identify small molecule agonists of the RXR signaling pathway (AID 1159527; calls by dose curve; further: nearly all actives have a fitted effect of over 35% in size). Summed up: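 qHTS of the Tox21 10K library in GeneBLAzer RXR-alpha HEK 293T cells carrying a beta-lactamase reporter […]; 16 hr treatment, 9-cis retinoic acid as agonist control, FRET read-out.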
Chain of Retinoic acid receptor RXR-alpha (Homo sapiens) (P19793 whole entry, looked up): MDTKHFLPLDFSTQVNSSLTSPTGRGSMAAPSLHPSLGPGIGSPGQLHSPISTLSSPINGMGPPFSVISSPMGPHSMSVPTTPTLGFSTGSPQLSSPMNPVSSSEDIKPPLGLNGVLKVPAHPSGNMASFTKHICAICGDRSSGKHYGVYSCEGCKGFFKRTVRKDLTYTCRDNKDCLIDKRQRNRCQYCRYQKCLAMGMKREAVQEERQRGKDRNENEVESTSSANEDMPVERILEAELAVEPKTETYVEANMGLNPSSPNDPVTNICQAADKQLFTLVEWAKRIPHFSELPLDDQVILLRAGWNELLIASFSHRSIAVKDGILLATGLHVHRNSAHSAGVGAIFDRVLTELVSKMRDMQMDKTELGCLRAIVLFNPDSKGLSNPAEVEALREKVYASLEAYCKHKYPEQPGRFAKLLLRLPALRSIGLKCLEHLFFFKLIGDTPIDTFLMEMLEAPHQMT

For assay [16], the target named is Peroxisome proliferator-activated receptor delta (Homo sapiens) (UniProt Q03181). Nature of the assay: qHTS assay to identify small molecule agonists of the peroxisome proliferator-activated receptor delta (PPARd) signaling pathway (AID 743212; calls by dose curve;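 further: HEK293H cells with PPARd UAS beta-lactamase reporter GeneBLAzer system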). Summed up:
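Beta-lactamase reporter readout: a ratiometric FRET signal from the LiveBLAzer substrate after 2 h at room temperature. Compound exposure at 37 °C in PPARδ-bla HEK293H cells driven by an upstream activator sequence.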

Assay [17] concerns the target Vitamin D3 receptor (Homo sapiens) (UniProt P11473). Nature of the assay: qHTS assay to identify small molecule agonists of the vitamin D receptor (VDR) signaling pathway (AID 743222; calls by dose curve). Summed up:
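Tox21 cell reporter format: VDR-bla line, 16 h compound exposure in 5% CO2 at 37C, then fluorescence intensity after 2 h with LiveBLAzer B/G FRET substrate.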

The target is the same in assay [18]. Nature of the assay: qHTS assay to identify small molecule antagonists of the vitamin D receptor (VDR) signaling pathway (AID 743223; active means well fitted inhibition curve with a large enough effect in the signal ratio in the repeat runs, not every such curve was filed as active; the % refers to the signal ratio). Summed up:
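Fluorescence from LiveBLAzer B/G FRET substrate, read after 2 h at room temperature, reflects beta-lactamase reporter activity in VDR-bla cells treated 16 h at 37C with compounds and agonist 1alpha,25-dihydroxyvitamin D3 (3 nM final).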

Assay [19] deals with Peroxisome proliferator-activated receptor delta (Homo sapiens) (UniProt Q03181). Nature of the assay: qHTS assay to identify small molecule antagonists of the peroxisome proliferator-activated receptor delta (PPARd) signaling pathway (AID 743215; active means well fitted inhibition curve with a large enough effect in the signal ratio in the repeat runs, not every such curve was filed as active; the % refers to the signal ratio;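 further: cells stimulated with agonist L165041 at 300 nM final during compound exposure; series mostly up to about 62 µM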). The essentials:
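Here, a reporter line (HEK293H, beta-lactamase under a UAS) measures PPARd signaling. Compounds are tested against agonist L165041 at 300 nM final concentration over 17 h at 37 C, with fluorescence read after substrate.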

Where “and” joins values, the source holds several entries; their conditions need not be identical. Equal entries are not always repeated. Records with an inconclusive call do not appear. A structure can be active in one record and inactive in another. Calls of active or inactive are those of the source. Unless noted, the call rests on the fitted dose curve; in most records, active means well fitted curve in the direction sought with a large enough effect in the repeat runs; inconclusive means weak or mixed curves; inactive means no such curve, though single readings can be large; an effect the other way counts as inactive or inconclusive.

Chain of Peroxisome proliferator-activated receptor delta (Homo sapiens) (Q03181 whole entry, looked up): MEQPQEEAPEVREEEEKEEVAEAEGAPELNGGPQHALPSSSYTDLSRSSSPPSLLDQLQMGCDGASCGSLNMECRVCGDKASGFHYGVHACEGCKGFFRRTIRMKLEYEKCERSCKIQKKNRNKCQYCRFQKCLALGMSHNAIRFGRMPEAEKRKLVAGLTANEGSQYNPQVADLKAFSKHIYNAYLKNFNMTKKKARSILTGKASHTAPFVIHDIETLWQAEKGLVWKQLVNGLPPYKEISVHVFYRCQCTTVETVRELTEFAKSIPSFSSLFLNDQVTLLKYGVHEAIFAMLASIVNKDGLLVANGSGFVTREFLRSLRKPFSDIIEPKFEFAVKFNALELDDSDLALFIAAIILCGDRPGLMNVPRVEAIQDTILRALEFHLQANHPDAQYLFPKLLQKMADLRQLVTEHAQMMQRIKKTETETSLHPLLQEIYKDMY
Chain of Vitamin D3 receptor (Homo sapiens) (P11473 whole entry, looked up): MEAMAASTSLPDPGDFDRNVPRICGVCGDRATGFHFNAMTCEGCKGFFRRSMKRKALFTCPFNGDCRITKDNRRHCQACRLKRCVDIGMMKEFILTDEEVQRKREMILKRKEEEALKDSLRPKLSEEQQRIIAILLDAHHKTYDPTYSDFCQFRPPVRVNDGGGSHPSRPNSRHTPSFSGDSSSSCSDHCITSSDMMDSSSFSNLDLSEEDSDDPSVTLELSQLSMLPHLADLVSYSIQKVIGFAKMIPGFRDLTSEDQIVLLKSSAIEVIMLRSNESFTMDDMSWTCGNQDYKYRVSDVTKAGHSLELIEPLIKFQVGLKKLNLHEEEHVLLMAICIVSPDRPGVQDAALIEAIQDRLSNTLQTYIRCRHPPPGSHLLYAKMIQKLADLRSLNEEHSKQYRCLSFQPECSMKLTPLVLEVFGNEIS

Take `Clc1ccc(C(Cl)(Cl)Cl)cc1`: the Potency result in [1], in assay [2], in assay [3], in assay [4], in [5] and in assay [6] was “inactive” throughout. The Potency result in [7], in assay [8], in assay [9], in [10], in [11] and in assay [12] was “inactive” in each case. Further, the Potency entry in assay [13] and in [15] was “inactive” throughout. Moreover, the compound was called inactive in assay [14].

`CCCCCCCC[N+](C)(CCCCCCCC)CCCCCCCC`: the Potency in assay [1] was 4.36 µM (active) and 2.46 µM (active) and 5.49 µM (active); in assay [2], 3.88 µM (active) and 2.46 µM (active) and 5.49 µM (active); in assay [6], 13.8 µM (active) and 7.77 µM (active) and 21.9 µM (active); in assay [7] it was 6.15 µM (active) and 3.09 µM (active) and 5.49 µM (active); in [8], 5.48 µM (active) and 6.93 µM (active) and 6.16 µM (active); in [10], “inactive and 13.8 µM (active) and 21.9 µM (active)”. The Potency was 24.3 µM (active) and 21.7 µM (active) and 10.9 µM (active) in assay [11]; 4.32 µM (active) and 2.17 µM (active) and 6.11 µM (active) in assay [12]; 17.3 µM (active) and 13.8 µM (active) and 19.5 µM (active) in assay [13]. Also, in [9], the Potency result is “inactive”.

On to `COP(=S)(OC)SCn1nnc2ccccc2c1=O`, for which the Potency result in [1], in assay [16], in assay [2], in assay [4], in assay [6] and in assay [18] was “inactive” throughout. In addition, the Potency entry in assay [7], in assay [8], in assay [9], in assay [10], in assay [11] and in [12] was “inactive” throughout. Also, the Potency result in assay [13] is “inactive”. Also, the compound was classed as inactive in assay [17].

For `CCOC(=O)c1ccccc1N`, the Potency result in assay [1], in assay [16], in [2], in assay [19], in [3] and in [4] was “inactive” in each case. Further, the Potency entry in [5], in [6], in assay [18], in assay [7], in assay [8] and in assay [9] was “inactive” in each case. The Potency result in [10], in assay [11], in [12] and in assay [13] was “inactive” throughout. For the same compound, the call in [17] and in assay [14] was inactive.

With `ClC(Cl)=C(Cl)C(Cl)=C(Cl)Cl`, the Potency entry in [1], in assay [16], in [2], in assay [19], in assay [6] and in assay [7] was “inactive” in each case. Moreover, the Potency result in assay [8], in assay [9], in assay [10], in assay [11], in assay [12] and in [13] was “inactive” throughout. For the same compound, the Potency entry in assay [15] is “inactive”. Besides, the call in assay [14] was inactive.

Consider `[CH3][Sn]([Cl])([Cl])[Cl]`, for which the Potency result in assay [1], in [16], in assay [2], in [19], in assay [6] and in assay [18] was “inactive” in each case. In addition, the Potency entry in [7], in assay [8], in assay [9], in assay [10], in [11] and in assay [12] was “inactive” each time. For the same compound, the Potency entry in assay [13] and in assay [15] was “inactive” throughout. Further, the result in [17] and in assay [14] was inactive.

`CC(C)(c1ccccc1)c1ccc(O)cc1`: the Potency in assay [1] is 54.5 µM (active); in [12], 60.6 µM (active). In addition, the Potency entry in [16], in [2], in assay [3], in [4], in assay [5] and in [6] was “inactive” throughout. The Potency entry in assay [18], in assay [7] and in [9] was “inactive” throughout. In addition, the call in assay [17] was inactive.
